# Assay results: paper PMC4336329 (PLoS ONE, 2015)
# Out of some 310,000 compounds screened, about 2,200 (0.71%) showed an effect of 50% or more. Effects have a minus sign here. The list comes from a sample in which strong results are over-represented; it also holds similar structures and randomly drawn compounds.
# Target: human ether-à-go-go-related gene (hERG) potassium channel (human, UniProt Q12809)
# Assay: primary screen, population patch clamp on CHO cells stably expressing hERG; higher = less effect of the substance
# human ether-à-go-go-related gene (hERG) potassium channel, sequence (Q12809 whole entry, looked up): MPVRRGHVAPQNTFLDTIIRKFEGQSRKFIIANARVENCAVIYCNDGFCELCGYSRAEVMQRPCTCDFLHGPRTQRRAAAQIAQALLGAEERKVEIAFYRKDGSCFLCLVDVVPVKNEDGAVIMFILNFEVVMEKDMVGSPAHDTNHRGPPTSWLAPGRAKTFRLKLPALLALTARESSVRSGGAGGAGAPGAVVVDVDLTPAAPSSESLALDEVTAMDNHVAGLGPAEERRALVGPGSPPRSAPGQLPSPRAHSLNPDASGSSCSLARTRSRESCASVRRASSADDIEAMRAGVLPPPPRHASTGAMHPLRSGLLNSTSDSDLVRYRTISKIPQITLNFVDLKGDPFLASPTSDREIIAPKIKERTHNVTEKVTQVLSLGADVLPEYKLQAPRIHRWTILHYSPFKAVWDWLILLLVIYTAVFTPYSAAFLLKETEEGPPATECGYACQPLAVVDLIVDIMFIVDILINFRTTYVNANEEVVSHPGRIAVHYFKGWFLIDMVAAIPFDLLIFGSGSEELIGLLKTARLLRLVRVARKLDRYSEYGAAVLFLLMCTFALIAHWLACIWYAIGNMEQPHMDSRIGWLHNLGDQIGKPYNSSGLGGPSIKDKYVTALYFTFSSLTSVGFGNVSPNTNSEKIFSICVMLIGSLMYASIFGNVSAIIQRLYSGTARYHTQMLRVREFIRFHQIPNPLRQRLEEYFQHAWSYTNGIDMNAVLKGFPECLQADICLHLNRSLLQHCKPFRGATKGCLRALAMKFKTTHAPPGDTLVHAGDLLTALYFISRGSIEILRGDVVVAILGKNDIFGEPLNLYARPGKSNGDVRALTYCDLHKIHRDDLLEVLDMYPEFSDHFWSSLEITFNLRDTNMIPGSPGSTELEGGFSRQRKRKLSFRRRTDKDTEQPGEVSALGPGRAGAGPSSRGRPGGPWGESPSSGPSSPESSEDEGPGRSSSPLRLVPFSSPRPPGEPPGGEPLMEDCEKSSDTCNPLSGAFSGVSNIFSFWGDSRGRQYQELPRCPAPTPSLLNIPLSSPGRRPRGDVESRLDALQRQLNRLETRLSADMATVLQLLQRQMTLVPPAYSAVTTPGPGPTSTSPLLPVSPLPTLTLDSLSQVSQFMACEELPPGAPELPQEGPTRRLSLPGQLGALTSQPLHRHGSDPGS
row,Compound,"hERG current change (%, negative = inhibition) at 1uM [%]"
1,COc1ccc(CCNC(=O)C(=O)Nc2ccc3c(c2)OCCO3)cc1OC,14.4
2,Cc1ccc(S(=O)(=O)N2CCCC2CNC(=O)C(=O)NCCN2CCOCC2)cc1 (stereo not drawn),16.8
3,CC1C(=O)N2CCCc3cc(NC(=O)C(=O)NCc4ccccn4)cc1c32 (stereo not drawn),8.33
4,CCN1CCN(c2oc(COc3ccc(Cl)cc3)nc2C#N)CC1,-79.3
5,COc1ccc(NC(=O)CSc2nc3ccccc3c(=O)n2CCCN2CCCCC2)c(OC)c1,-27.7
6,COc1cccc(CN2CC(C(=O)NCCCCc3ccccn3)CCC2=O)c1 (stereo not drawn),7.17
7,CC(Oc1ccc(Cl)cc1Cl)C(=O)OCC(=O)c1c(N)n(C)c(=O)n(C)c1=O (stereo not drawn),-57.5
8,COc1cccc(CNC(=O)CCC2CCCN(C/C=C/c3ccccc3OC)C2)c1 (stereo not drawn),-34.5
9,CCOC(=O)c1cnc(N2CCN(C(=O)OCC)CC2)[nH]c1=O,13.9
10,Cc1ccc(Cn2nnc3c(=O)[nH]c(C4CCCN(C(=O)Nc5ccc(F)cc5F)C4)nc32)cc1 (stereo not drawn),13.8
11,Cc1ccc(C(=O)N/C(=C\c2ccc(-c3ccc(Br)cc3)o2)C(=O)NC2CCS(=O)(=O)C2)cc1 (stereo not drawn),7.85
12,O=C(NCCCO)c1ccc2[nH]c3ccccc3c2c1,13.4
13,COc1ccc(C(CCNCc2ccccc2)c2ccc(F)cc2)cc1 (stereo not drawn),-17.7
14,Cc1onc(-c2c(Cl)cccc2Cl)c1C(=O)O/N=C(\C#N)c1ccccc1,7.14
15,CCOC(=O)c1ccc(NC(=S)N(CCCN2CCCCCC2)Cc2ccco2)cc1,-31.7
16,O=C1NC(C(F)(F)F)(C(F)(F)F)N=C2SC=CN12,1.69
17,NC(=O)c1cc(S(=O)(=O)N2CCN(c3cccc(Cl)c3)CC2)cs1,18.9
18,O=C(c1ccc(Cl)cc1)C1CCCN(C2CCSCC2)C1 (stereo not drawn),-63.4
19,CC(C)(C)c1ccc(CN2C(=O)c3ccccc3S2(=O)=O)cc1,15.7

row,Compound,"hERG current change (%, negative = inhibition) at 1uM [%]"
1,COc1ccccc1Nc1nc(N)nc(CN2CCc3ccccc3C2)n1,-2.7
2,Cc1ccc(/C=C2/C(=O)NC(=O)N(C)C2=O)cc1,7.48
3,O=C(NCCO)/C(=C\c1ccc(Br)cc1)NC(=O)c1cccs1,6.96
4,COc1ccc(-n2c(C)c3c(OC)cccc(=O)c3c2C)cc1,0.316
5,Cl.Nc1nc(N2CCN(c3ccccn3)CC2)nc2ccccc12,-52.8
6,O=C(CN1CCN(CC(=O)Nc2ccc(Cl)cc2)CC1)Nc1ccc(F)cc1,-86.9
7,O=C(CN1CCCCC1)Nc1ccccc1Cl,13.9
8,COc1ccccc1C1=NCc2nnc(CSC)n2-c2ccc(Cl)cc21,0.0726
9,COc1ccc(C(OCC(O)CN(C)C2CCCCC2)c2ccc(OC)cc2)cc1 (stereo not drawn),-29.3
10,O=C(/C=C/c1ccccc1)N1CCN(c2ccccn2)CC1,-3.17
11,COc1ccc(CC2(CO)CCN(Cc3ccc4nsnc4c3)CC2)cc1,-4.45
12,O=C(Cn1nc(Br)nc1Br)c1ccccc1,10.2
13,CCN(c1ccc(NC(=O)c2ccc(Cl)nc2)cc1)C(C)C,12.2
14,CCOC(=O)c1c(CN2CCCCC2)n(C)c2cc(Br)c(OC)cc12,9.14
15,CCOc1cc(C2C(C(=O)OCC(C)C)=C(C)N=C3SCCC(=O)N32)ccc1OC(C)=O (stereo not drawn),-0.245
16,CN(C)CCN=Cc1c(O)n(Cc2ccccc2)c(=O)c2ccccc12,-6.8
17,COc1ccc(CN2C3CCCC2CC(NC(=O)/C=C/c2ccccc2)C3)cc1 (stereo not drawn),-84.2
18,CN1CCN(C(=O)/C(=C\c2ccc3c(c2)OCO3)NC(=O)c2cccs2)CC1,-75.6
19,CCC(=O)Nc1ccc2c(c1)nc(CCN1CCN(c3ccccn3)CC1)n2C,4.59

row,Compound,"hERG current change (%, negative = inhibition) at 1uM [%]"
1,Cc1cccc(NC(=O)CNC(=O)COc2cc(F)ccc2[N+](=O)[O-])c1C,15.4
2,Cc1nnc(C)c2c(C)n(C(C)c3ccccc3)c(C)c12 (stereo not drawn),-1.28
3,COCCn1nnnc1C(c1ccc(OC)c(OC)c1)N1CCN(c2nc3ccccc3s2)CC1 (stereo not drawn),2.83
4,CCCCN(CCCC)CCCNC(=O)C12CN(Cc3ccccc3)CC1C(c1cccc([N+](=O)[O-])c1)=NO2 (stereo not drawn),-53.1
5,CCN1CCN(c2nn3c(=O)c4ccccc4nc3c3ccccc23)CC1,-71.5
6,COc1ccc(CN(C)CC(=O)Nc2cccc(S(=O)(=O)N(C)c3ccccc3)c2)c(OC)c1,-25
7,O=C(NN=C1C2CC3CC(C2)CC1C3)c1ccncc1,-0.112
8,CCOc1ccc(C(=O)N2CCN(c3ccccc3)CC2)cc1,-0.559
9,COc1ccccc1-n1c(SC(C)C(=O)NCC2CCCO2)nc2cc(Cl)ccc2c1=O (stereo not drawn),12.1
10,COc1ccccc1-c1nnc2sc(-c3cc4ccccc4o3)nn12,-0.794
11,O=C1N(Cc2cccnc2)C[C@@H]2C[C@@H](c3cccc(OCc4ccccc4)c3)N3CCC[C@@]123,-17.8
12,COc1ccc(CN2CCC(CO)(CCOc3ccccc3)CC2)cc1C,-77.6
13,CC(=O)N1CCC2(CC1)CC(=O)c1cc(Cl)ccc1O2,-7.88
14,COC(=O)c1cc2sccc2n1CC(=O)Nc1ccc(OC)c(OC)c1OC,9.49
15,COc1ccc(N2CCN(CCCNC(=O)Nc3ccccc3)CC2)cc1,-50.5
16,CCCN1CCN(CC(=O)Nc2nc3ccccc3s2)CC1,-17.9
17,Cc1cccc(NS(=O)(=O)c2ccc3c(c2)NC(=O)CC(=O)N3)c1,18.4
18,CC1CN(C(C)C)C(C)CC1OC(=O)c1ccccc1 (stereo not drawn),16.7
19,COc1cc(OC)cc(C(=O)NCC2CCCN(Cc3ccc(SC)cc3)C2)c1 (stereo not drawn),-34.6
